# KCNQ2 enhance – potentiators of rat KCNQ2 potassium channel; B-score at 10 µM; hit rate 0.54% among 310,000; CHO-K1 KCNQ2, FluxOR thallium flux fluorescence; active compounds read high; O88943;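 active means fluorescence ratio B-score at least 3 SD of library B-scores, with initial fluorescence B-score within 3 of them, cut at about 5.3 in these data; same plate scores as AID 2156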;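 further: B-score of peak minus minimum over baseline fluorescence ratio after K+ and Tl+ stimulus; positive B-score means potentiation of KCNQ2 with more thallium influx and brighter signal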
# KCNQ2 block – blocks the rat KCNQ2 potassium channel | O88943 | CHO-K1 KCNQ2, FluxOR thallium flux, 20 min; active compounds read low | B-score at 10 µM | hit rate 1.1% among 310,000 | AID 2156;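 active means fluorescence ratio B-score at most minus 3 library SDs, with starting brightness B-score within 2 library SDs, cut at about -5.5 in these data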
# KCNQ2 block conf – confirmation of rat KCNQ2 potassium channel inhibitors. shares compounds with KCNQ2 block. KCNQ2-expressing cells, thallium flux, inhibition; active compounds read low. activity change, negative = inhibition, % at 10 µM. hit rate 57% among 1,000;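 further: 0% = vehicle wells and values are ratio percent relative to vehicle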
# KCNQ1 spec – human KCNQ1 activity in KCNQ2 inhibitor specificity screen. activity change, negative = inhibition, % at 10 µM. AID 493026. KCNQ1-expressing cells, FluxOR thallium flux fluorescence; active compounds read low. hit rate 15% among 1,000. shares compounds with KCNQ2 block;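 active means activity change at least 3 SD of negative controls below their mean in both duplicate wells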;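 further: CHO cells stably transfected with KCNQ1 and depolarized by potassium stimulus; peak minus minimum fluorescence over baseline after thallium addition; 0% = vehicle negative control and -100% = blank without thallium stimulus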
# CHO parental ctr – counter-screen for KCNQ2 inhibitors: effect in parental CHO cells; shares compounds with KCNQ2 block; activity change, % at 10 µM; thallium flux counter-screen; active compounds read low; hit rate 14% among 1,000;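 further: 0% = vehicle negative controls with stimulus buffer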
# KCNQ2 patch conf – blocks rat KCNQ2 current in automated patch clamp. shares compounds with KCNQ2 block. KCNQ2-expressing cells. calls only at 10 µM. hit rate 49% among 550. AID 588531
# * = called active by the depositor; i = inactive; x = no result given; + = active, no number. Hits are enriched below; roughly 1.6% of the tested compounds scored in any of these assays. Unless noted, how the calls were made is not given here.
SMILES,KCNQ2 enhance,KCNQ2 block,KCNQ2 block conf,KCNQ1 spec,CHO parental ctr,others
COC(=O)CCCCCN1C(=O)NC(C2CC2)C(C(=O)OCc2ccccc2)=C1C (centres undefined),1.05,i,x,x,x,
COc1ccc(CN(C)C(=O)C(Cc2ccccc2)NC(=O)c2ccccc2)c(OC)c1 (centres undefined),-6.69,-6.69*,-33.0%*,i,i,KCNQ2 patch conf=+
CCn1ncc(Cl)c1C(=O)Nc1cc(Cl)ccc1Cl,x,i,x,x,x,
Fc1cccc(CN2CCN(Cc3nc(CCc4ccccc4)no3)CC2)c1,x,i,x,x,x,
Cc1cccc(-n2nc3c(c2NC(=O)c2ccc(Br)o2)CSC3)c1,-8.96,-8.96*,-27.5%*,i,i,KCNQ2 patch conf=i
COc1ccc2oc(=N)c(C(=O)Nc3ccc(C)cc3)cc2c1,x,i,x,x,x,
O=C(Nc1ccccc1N1CCCC1)c1ccc(Cl)cc1Cl,x,i,x,x,x,
CNc1ccccc1C(=O)OC(C)C(=O)Nc1ccc(Cl)cn1 (centres undefined),0.65,i,x,x,x,
CCOC(=O)C(CSCC(=O)c1ccc(Cl)cc1Cl)NC(=O)OC(C)(C)C (centres undefined),-7.65,-7.65*,-27.5%*,i,i,KCNQ2 patch conf=+
COc1ccc(NS(=O)(=O)N2CCOCC2)cc1,1.02,i,x,x,x,
CCOc1ccccc1CN1CCNC(=O)C1CC(=O)N(C)C1CCOCC1 (centres undefined),x,i,x,x,x,
COc1ccc(CNC(=O)CN(Cc2ccc(C)cc2)S(=O)(=O)c2ccc(Cl)cc2)cc1,-6.67,-6.67*,i,i,i,
CCN(CC)c1ccc(/C=N/N2CCN(Cc3ccccc3Cl)CC2)c(O)c1,x,i,x,x,x,
CCc1nc2ccccc2n1CCc1ccccc1,x,i,x,x,x,
Cn1c(=O)c2ccccc2n(CC(=O)N2CCCc3ccccc32)c1=O,0.76,i,x,x,x,
Cc1cccc(CC(=O)NCCS(=O)(=O)N2CCN(c3cccc(Cl)c3)CC2)c1,x,i,x,x,x,
CN(C)S(=O)(=O)c1ccc2c(c1)nc(CCC(=O)NCCc1ccc(Cl)cc1)n2C,x,i,x,x,x,
Cc1ccc(CN2CCN(/N=C/c3ccc(C(=O)O)cc3)CC2)c(C)c1,-7.33,-7.33*,-26.5%*,i,i,KCNQ2 patch conf=+
CSCCC(NC(=O)c1ccccc1Br)C(=O)N1CCCC(C(F)(F)F)C1 (centres undefined),-9.31,-9.31*,-16.0%*,i,i,KCNQ2 patch conf=+
COc1ccc(O)c(C(=O)c2cc(C(=O)NCCc3ccccc3)c(=O)n(CCc3ccccc3)c2)c1,x,i,x,x,x,
O=C(CNC(=O)c1nc[nH]c1C(=O)N1CCNCC1)OCc1ccccc1,0.18,i,x,x,x,
Cc1cccc(-c2cc(C(=O)N3CCCc4ccccc43)c3ccccc3n2)c1,-6.83,-6.83*,-40.5%*,-42.0%*,-34.0%*,KCNQ2 patch conf=i
S=c1[nH]nc(Cn2cnc3ccccc32)n1-c1ccccc1,1.84,i,x,x,x,
COc1ccc(C2C(C(=O)Nc3ccc4c(c3)OCCO4)c3ccccc3C(=O)N2C)cc1 (centres undefined),0.47,i,x,x,x,
Cc1ccc(C(=O)C(c2ccccc2)N2Cc3ccccc3C2=N)cc1 (centres undefined),-8.55,-8.55*,-31.5%*,i,i,KCNQ2 patch conf=+
SMILES,KCNQ2 enhance,KCNQ2 block,KCNQ2 block conf,KCNQ1 spec,CHO parental ctr,others
CCOc1ccc(-c2cnc(NCc3cccc4ccccc34)n2CCOC)cc1,-9.71,-9.71*,i,i,i,
CSCCC(NC(=O)c1ccccc1Br)C(=O)N1CCCCCCC1 (centres undefined),-9.58,-9.58*,-29.0%*,i,i,KCNQ2 patch conf=+
COc1cc(NC(=O)C(C)Oc2ccccc2)ccc1NC(=O)COc1ccccc1 (centres undefined),0.92,i,x,x,x,
O=C(OCC(=O)N1CCN(c2ccccc2)CC1)c1ncc(Cl)c(Cl)c1Cl,x,i,x,x,x,
CC(C)CNC(=O)c1nc(-c2ccccc2)n(-c2ccccc2)n1,x,i,x,x,x,
O=C(N/N=C/c1ccc([N+](=O)[O-])cc1)c1cccnc1,x,i,x,x,x,
Cc1c(C)n(C(=O)CSc2nc3ccccc3[nH]2)c2ccccc12,-10.7,-10.7*,-30.0%*,i,i,KCNQ2 patch conf=i
Cc1noc(C)c1C(=O)NCCc1c(C)[nH]c2ccccc12,x,i,x,x,x,
O=C(COC(=O)c1ccc2ccccc2n1)c1ccc(F)cc1,0.91,i,x,x,x,
COc1ccc(NC(=O)[C@H](Cc2c[nH]c3ccccc23)NC(=O)[C@@H]2Cc3ccccc3CN2)cc1,x,i,x,x,x,
CCSc1nnc(NC(=O)CC)s1,0.02,i,x,x,x,
O=[N+]([O-])c1ccc(N2CCc3ccccc3C2)cc1,-7.08,-7.08*,i,i,i,
O=C(COc1ccc2cc(-c3ccccc3)c(=O)oc2c1)NCC1CCC(C(=O)O)CC1 (centres undefined),1.45,i,x,x,x,

# Source: PubChem BioAssay (Johns Hopkins Ion Channel Center)
